Structures are written as SMILES. Where a name gives a salt, the structure may show the parent alone.

The assay deals with Ruminococcus gnavus DSM 108212. Kind of assay: growth (OD595) fold change vs plate DMSO controls (fold change (ratio)); higher = more growth. Particulars: incubation time: 27 h, anaerobic, 37 °C. The method, boiled down:
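The measure reported is growth, taken as fold change against the median of DMSO controls on the same plate. Anaerobic mGAM cultures in 96-well plates (27 h, 37 °C) were read at 595 nm, blank-subtracted, corrected for compound background using 20 µM compound solutions in water, and multiplied by a calibration factor of 5 to give OD. Any fold change above 1.5 became NA, and 2 biological replicates were averaged.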
Turning to `O=C(CCCN1CCN(c2ccccn2)CC1)c1ccc(F)cc1` [Azaperone] (20 µM), the growth was found to be 1.12.

Turning to `C[C@H](NCc1ccc(OCc2cccc(F)c2)cc1)C(N)=O` [Safinamide] (20 µM), the growth worked out at 1.07.

On to `CCCC(=O)N1CCCN(c2nc(N)c3cc(OC)c(OC)cc3n2)CC1` [Bunazosin hydrochloride] (20 µM), for which the growth was determined as 1.06. In the case of `Cc1ccc2c(c1)c1c3n2CCNC3CCC1` (configuration not stated) [Pirlindole mesylate] (20 µM) it was 1. In the case of `CC(C)(C)NC(=O)[C@@H]1CN(Cc2cccnc2)CCN1C[C@@H](O)C[C@@H](Cc1ccccc1)C(=O)N[C@H]1c2ccccc2C[C@H]1O` [Indinavir sulfate] (20 µM) it was 0.985; in that of `COc1cc(Nc2c(C#N)cnc3cc(OCCCN4CCN(C)CC4)c(OC)cc23)c(Cl)cc1Cl` [Bosutinib] (20 µM), 1.16; in that of `O=C1[C@H](CC[C@H](O)c2ccc(F)cc2)[C@@H](c2ccc(O)cc2)N1c1ccc(F)cc1` [Ezetimibe] (20 µM), 0.955.

Values taken from the supplement of paper PMC12494721.
